C2C12 statin – suppressors of statin myotoxicity in C2C12 myotubes, primary screen, cell-based, single point, plate reader. rescue of ATP level, % at 7.49 µM. C2C12 myotubes + simvastatin, ATP luminescence, 48 h; scaled: DMSO 0, geranylgeraniol control 100. 330,000 tested, 0.78% active;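 active = mean ATP rescue above about 67%, or every replicate alone reaching that limit, limit read from the data, passing the limit was not always enough; inconclusive = no clear call, values can overlap the other calls; inactive = mean under the limit and some replicate under it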;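 also: myotubes were challenged with 10 µM simvastatin during compound exposure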
MITF TRPM1 HTS – activators of MITF-driven TRPM1 promoter reporter, primary screen, cell-based, SK-MEL-5, luciferase, single point; activation, % at 12.5 µM; SK-MEL-5 TRPM1-promoter luciferase, 24 h; % of positive control, neutral wells = 0; 300,000 tested, 0.75% active;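 active = mean activation of at least 80% with every replicate also reaching 80%; inconclusive = mean reaches 80% but some replicate falls short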
Wnt bcat act – Wnt/beta-catenin pathway activators, primary screen, cell-based, plate reader, single point. Wnt/beta-catenin reporter cell assay, activator. activation, % at 9.35 µM. 300,000 tested, 1.2% active. AID 743398, 2014; in the data active = activation above about 30%, passing the limit was not always enough; inconclusive = no clear call, values can overlap the other calls
TRPM1 prom inh – inhibitors of MITF-dependent TRPM1 promoter reporter, primary screen, cell-based, SK-MEL-5, single point, luciferase. SK-MEL-5 TRPM1 promoter luciferase, 24 h. inhibition, % at 12.5 µM. 330,000 tested, 0.83% active;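 active = mean inhibition across replicates of 60% or more, whatever share of single replicates reaches that level; inconclusive = some that reach 60%, reason not given; inactive = mean inhibition across replicates below 60%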
EBV LMP1 NFkB – EBV LMP1-driven NF-kappaB luciferase reporter inhibitors, primary screen, cell-based, luminescence, single point; AID 504558, 2011; LMP1-induced NF-kappaB luciferase reporter cells; 350,000 tested, 0.69% active; inhibition, % at 12.5 µM; in the data active = inhibition above about 41%; inconclusive = no clear call, values can overlap the other calls
esBAF inh – Bmi1 luciferase reporter increase in mESCs, primary screen, esBAF inhibitor project, mouse ES cells, Bmi1 luciferase knock-in, single point. 24 h; 100% = twice the neutral-well signal. reporter increase, % at 12.5 µM. 350,000 tested, 2% active; in the data active = activation above about 40%; inconclusive = no clear call, values can overlap the other calls;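 also: a rise in the Bmi1 reporter signal indicates esBAF inhibition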
A number is an active result; n = inactive; u = inconclusive; x = no result shown; ! = not confirmed by another sample. Shown are actives, neighbours in structure and some others; about 4% of the full set was active somewhere.

SMILES	C2C12 statin	MITF TRPM1 HTS	Wnt bcat act	TRPM1 prom inh	EBV LMP1 NFkB	esBAF inh
COc1ccc(/C=N/NC(=O)COc2ccccc2-c2ccccc2)cc1	x	n	n	n	74.1	x
Cc1ccc(NC(=O)C2CCCN(c3ncccn3)C2)c(C)c1 (stereo unspecified)	n	n	n	n	n	50.6
CO[C@H]1CN(C)C(=O)c2ccc(NC(=O)c3cnccn3)cc2OC[C@@H](C)N(C(=O)C2CC2)C[C@@H]1C	n	x	x	x	x	n
Cc1ccc(-c2noc(/C=C/c3ccccc3)n2)cc1	n	n	x	n	n	46
O=[N+]([O-])c1ccc(Cc2nnc(-c3ccccc3Cl)o2)cc1	n	103	n	n	n	n
C[C@H](CO)N1C[C@H](C)[C@@H](CN(C)S(=O)(=O)c2cn(C)cn2)Oc2c(NC(=O)Nc3ccc4c(c3)OCO4)cccc2C1=O	n	n	n	n	n	50!
CCc1c(C)nc2cc(-c3cccc(Br)c3)[nH]n2c1=O	n	x	36	n	n	56
COc1cc(C=C2C(=O)c3ccccc3C2=O)cc(OC)c1	x	x	n	n	n	x
O=C(CN1C(=O)NC2(CCOc3ccccc32)C1=O)c1ccc(Br)cc1 (stereo unspecified)	x	n	n	n	n	x
CO[C@H]1CN(C)C(=O)c2ccc(NC(=O)c3ccc(-c4ccccc4)cc3)cc2OC[C@@H](C)NC[C@@H]1C	n	x	x	x	x	n
Cc1cccn2cc(-c3c[nH]c4ccccc34)nc12	n	n	n	n	n	81.3
CN=C1S/C(=C\c2ccc(N3CCCC3)c(F)c2)C(=O)N1C	n	n	n	n	n	n
O=C(Nc1cccc(Cl)c1)c1cnn2cccnc12	n	89.3	x	n	n	n
N#CC(C#N)=C1C=CC=CN1/C(=C\c1ccco1)C(=O)c1ccccc1	x	n	n	104	n	x
O=C(Nc1ccccn1)c1ccc(COc2ccccc2Cl)o1	n	x	n	n	n	64.4
COc1ccc(CC(=O)O/N=C(\N)c2ccc(OC)cc2)cc1	x	x	n	n	n	x
CC[C@@]12C(=O)N(c3cccc(Br)c3)C(=O)N1[C@H](c1ccc(Br)cc1)[C@@H]1C(=O)N(C(C)(C)C)C(=O)[C@@H]12	n	n	n	n	n	n
O=C(COc1ccc(-n2cnnn2)cc1)Nc1ccccc1OC(F)F	n	x	n	x	n	n
Cc1ccc2nc(/C=C/c3cccc(F)c3)ccc2c1	x	n	71	n	n	x
COc1ccc2oc(-c3ccccc3)cc(=O)c2c1	n	x	n	x	x	n
CCOC(=O)c1[nH]nc(C(=O)c2ccc(Br)cc2)c1O	n	x	x	n	n	54
O=C(Nc1cc(-c2nc3ncccc3o2)ccc1Cl)c1ccc([N+](=O)[O-])o1	n	n	n	79	n	n
Cc1cc(-c2nc(-c3ccc(C(C)(C)C)cc3)no2)no1	n	100.3	n	n	n	61.8
Nc1c(C(=O)N2CCCCC2)sc2nc3c(cc12)CCCC3	n	n	n	n	n	54
CSc1ncccc1C(=O)Nc1ccc2nc(C)sc2c1	x	n	n	n	n	x
SMILES	C2C12 statin	MITF TRPM1 HTS	Wnt bcat act	TRPM1 prom inh	EBV LMP1 NFkB	esBAF inh
O=C(c1cccs1)N1CCC(c2nc(-c3ccc(S(=O)(=O)N4CCOCC4)cc3)no2)CC1	n	n	x	n	n	n
CCOc1ccc(NC(=O)CCCc2cc(-c3ccc(OCC)cc3)on2)cc1	x	x	n	n	n	n
COc1cccc(CC(=O)N2CCN(S(=O)(=O)c3ccc(Br)cc3)CC2)c1	n	n	n	n	n	n
O=C(Nc1cccc(Cl)c1N1CCOCC1)c1cc([N+](=O)[O-])ccc1N1CCOCC1	n	n	n	n	n	n
COc1ccccc1N(CC(=O)N1CCCCCC1)S(=O)(=O)c1ccc(C)cc1	91	n	n	n	n	n
Cc1ccc(-c2csc3ncnc(Sc4nnc(CN5CCCCCC5=O)o4)c23)cc1	n	n	n	85	42	n
CCOC(=O)N1CCC(Nc2c(N3CCN(c4cc(Cl)ccc4C)CC3)c(=O)c2=O)CC1	n	x	n	x	n	n
COc1ccc2[nH]c(=O)c(-c3nnn(-c4ccccc4)n3)cc2c1	n	n	n	n	n	58
CN1CCN(C(=O)c2ccc3c(c2)S(=O)(=O)c2ccccc2C3=O)CC1	n	n	n	n	n	n
O=[N+]([O-])c1cnc(Sc2ccncn2)s1	x	x	n	83	n	x
O=C(NCCCc1ccccc1)C1CCN(S(=O)(=O)c2ccc(F)cc2)CC1	n	n	n	n	n	n
Cc1cccc(-c2nnc(-c3ccc(N)cc3)o2)c1	n	n	x	n	n	n
O=C1CSC(c2cccnc2)N1Cc1ccc(Cl)cc1 (stereo unspecified)	n	n	35	n	n	n
O=C(O)c1ccc(N=N/C(=N\Nc2ccc(C(=O)O)cc2)c2ccccc2)cc1	n	n	n	n	n	n
COc1ccc(N2CN=C3SCC(=O)N3C2)cc1	106	n	n	n	n	n
CCOc1ccc(-c2noc(CCC(=O)NCCc3ccccc3)n2)cc1OC	n	x	n	n	n	n
COc1ccc(NC(=O)CSc2nncs2)cc1S(=O)(=O)N1CCCCC1	n	n	n	n	n	n
C#CCOc1c(Br)cc(/C=N/O)cc1OCC	n	n	x	n	n	n
Cc1ccc(/C=N/N2CCN(Cc3ccc(Cl)cc3)CC2)o1	81	n	x	n	n	n
O=C(c1cn(-c2ccc(Cl)c(Cl)c2)nn1)C1CC1	n	n	n	n	n	n
CCCOc1c(Br)cc(C(=O)OCc2cc(=O)n3ccsc3n2)cc1OC	n	n	n	n	n	n
O=S(=O)(NN=C1CCCCCCC1)c1ccccc1	n	x	n	x	n	n
O=C(COC(=O)c1cccc(F)c1)Nc1ccc2c(c1)OCCO2	n	n	32	n	n	n
CC(NC(=O)c1ccc2nc(Cc3cccc(Cl)c3)oc2c1)c1ccncn1 (stereo unspecified)	x	x	n	x	n	x
Nc1nc(SCc2ccccn2)c2ncn(C3CCCC3)c2n1	n	n	n	n	n	44
CCOCc1cc(C2NC(=O)NC(C)=C2C(=O)OCC)ccc1OC (stereo unspecified)	n	n	x	n	n	n
Fc1ccc(-c2cn3ccccc3n2)cc1	n	n	n	n	n	n
COC(=O)c1cc(C)nc(Nc2nc(C(N)Cc3ccc(Cl)cc3)cs2)n1 (stereo unspecified)	n	x	641	x	x	n
Cc1cccc(-c2cc3nc4c(c(N5CCC6(CC5)OCCO6)n3n2)CCCC4)c1	n	91	n	n	n	78
